# Assay results: publication PMC10726135, “HNF4α isoforms regulate the circadian balance between carbohydrate and lipid metabolism in the liver”
# In all, about 18,000 sequences were measured (“log2 normalized intensity”: median about 0.36, highest 2% from about 7.3 on). This excerpt belongs to a sample that is enriched for the highest values.
# Molecular target: T1, HNF4alpha8 (COS-7 nuclear extract) (Homo sapiens, UniProt P41235-5 1-452)
# T1 sequence: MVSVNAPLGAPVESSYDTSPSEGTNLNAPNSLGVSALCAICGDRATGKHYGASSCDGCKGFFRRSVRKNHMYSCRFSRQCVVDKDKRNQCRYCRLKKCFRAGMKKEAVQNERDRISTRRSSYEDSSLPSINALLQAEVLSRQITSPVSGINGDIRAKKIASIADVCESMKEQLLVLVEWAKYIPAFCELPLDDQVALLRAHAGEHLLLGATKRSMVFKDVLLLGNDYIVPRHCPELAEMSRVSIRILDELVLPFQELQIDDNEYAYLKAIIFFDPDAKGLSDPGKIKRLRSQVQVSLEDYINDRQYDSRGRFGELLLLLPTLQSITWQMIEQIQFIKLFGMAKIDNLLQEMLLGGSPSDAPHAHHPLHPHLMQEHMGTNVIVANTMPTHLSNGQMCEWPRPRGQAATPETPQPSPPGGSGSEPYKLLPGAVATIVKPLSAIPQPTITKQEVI
# Assay: protein-binding microarray; COS-7 nuclear extract on double-stranded Agilent 4x180k PBM; binding buffer, salt, pH and temperature not given in the material; high values mean tight binding
# Conditions: chain copies: 2; label: 3' end of strand 1 on the slide; dsDNA, one strand shown
# How it was run: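 Binding signal is the background-corrected, normalized gProcessedSignal calculated by Agilent software. It was measured by applying nuclear extracts of COS-7 cells transiently transfected with a human HNF4α isoform expression vector to a custom Agilent SurePrint G3 4x180k array of ~44,000 double-stranded ~60-nt test sequences in quadruplicate, then imaging bound HNF4α on an Agilent G2565CA scanner at 2-µm resolution.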
row,Sequence,binding signal [log2 normalized intensity]
1,GCTTGGCAAACATTTCACTTTGCTCCCTCCGCCTAGGGAGATTAGAGTATCGGTCGA,2.18
2,TGTGAAGAGTGTGGACTTTCACCTCCACCAGCCTAGGGAGATTAGAGTATCGGTCGA,6.7
3,AGTTTCAACTTAACCCCAGTTTAGCAATTTGCCTAGGGAGATTAGAGTATCGGTCGA,2.08
4,TTTTCAACATATACTTTGAACTTGTTTTTTGCCTAGGGAGATTAGAGTATCGGTCGA,2.56
5,TTGTGAGTCCAAAGGTCAGCCGGGGAAGGTGCCTAGGGAGATTAGAGTATCGGTCGA,7.55
6,TCGAATGGTATGCTAGAGTACTTGGACTTTGCCTAGGGAGATTAGAGTATCGGTCGA,7.5
7,GATCAAGAGGAAGATCTTTTTGATGACTTTGCCTAGGGAGATTAGAGTATCGGTCGA,0.895
8,AAGGGAGAAAGACATGTTTCTAACTGCCCGGCCTAGGGAGATTAGAGTATCGGTCGA,0.0984
9,ATTTGACCCTTGGCCAGGTGCAGTGGCTCAGCCTAGGGAGATTAGAGTATCGGTCGA,3.54
10,CCACAACCTACCCTTTGCCCTGGACATATTGCCTAGGGAGATTAGAGTATCGGTCGA,3.27
11,CTGGAAATGTTTGTAGGGACTTTGACCCCTGCCTAGGGAGATTAGAGTATCGGTCGA,10.4
12,GAGAAGTGAACTTTGCCCTCTCTTTCTGGAGCCTAGGGAGATTAGAGTATCGGTCGA,8.26
13,ACTGATCTCTGGCTTGATCCCTGAACTTTGGCCTAGGGAGATTAGAGTATCGGTCGA,4.37
14,CAGTGGGAGACAGGCATTAACCCTTTAGTGGCCTAGGGAGATTAGAGTATCGGTCGA,0.965
15,TTCTTCTGGTTCTGCAAGGCAACTGACCTTGCCTAGGGAGATTAGAGTATCGGTCGA,4.13
16,ACATCAGAAGTTGGACTTTGTACATTCCAAGCCTAGGGAGATTAGAGTATCGGTCGA,8.13
17,GGGCAAATCTGAGGTCAAAGCTGTCAGAGAGCCTAGGGAGATTAGAGTATCGGTCGA,-0.316
18,GGACTGTGACCCCACCTCTCAGACAGAGCTGCCTAGGGAGATTAGAGTATCGGTCGA,3.8
19,GGAGACCTGAAACTAGACCAAGAAGACTTTGCCTAGGGAGATTAGAGTATCGGTCGA,-0.267
20,GGTGAACTTTGAGACTATCCTTGGACCGCAGCCTAGGGAGATTAGAGTATCGGTCGA,3.32
21,CTTTGTTTACTTAACCTTTGATCATATGCAGCCTAGGGAGATTAGAGTATCGGTCGA,5.75
22,AAACCTCCCCCAAACCAAAGAGAAATGGTGGCCTAGGGAGATTAGAGTATCGGTCGA,3.41

row,Sequence,binding signal [log2 normalized intensity]
1,TCACACAAATGGATCTTTCTTCAAAAAGAGGCCTAGGGAGATTAGAGTATCGGTCGA,-0.0678
2,GTTGGGCAGAAGGTGTTTCAGATGGACCAAGCCTAGGGAGATTAGAGTATCGGTCGA,1.98
3,AGTTTGGTGGACTTTGGCCGTGAAGCCGTCGCCTAGGGAGATTAGAGTATCGGTCGA,6.75
4,GGTACTGGAAACTGGGCAAGGTCCATTACGGCCTAGGGAGATTAGAGTATCGGTCGA,3.56
5,CTTACGGCCCTGTGGTGTTCGCTAAGATGTGCCTAGGGAGATTAGAGTATCGGTCGA,0.705
6,GCTTTTGGAAGGACTTCGAATGGTATGCTAGCCTAGGGAGATTAGAGTATCGGTCGA,-0.468
7,GCAGGGGATGCCCTTTGACCTCTGCTTCCTGCCTAGGGAGATTAGAGTATCGGTCGA,8.67
8,ATGCTGGTCTCCTTGCCCCACCCCCCACCCGCCTAGGGAGATTAGAGTATCGGTCGA,7.48
9,TGCAGCAAAACTTTAGGACTTTGAACCTTGGCCTAGGGAGATTAGAGTATCGGTCGA,9.2
10,ACTTTGGAACTCAGTTAATGTACAGAGTATGCCTAGGGAGATTAGAGTATCGGTCGA,0.96
11,CACATACACCTGCGTGTACTAAGGTCTTAAGCCTAGGGAGATTAGAGTATCGGTCGA,1.24
12,GTCAGAGTGCTGCATGCAAAAAGGCTGACCGCCTAGGGAGATTAGAGTATCGGTCGA,1.75
13,ATGTGGGGCGTGTGTTAGACTTTGGACCTGGCCTAGGGAGATTAGAGTATCGGTCGA,9.77
14,GATGATCATGGCTCACTGCACCTTGACCTCGCCTAGGGAGATTAGAGTATCGGTCGA,8.12
15,CCCATCCCAGAGGTCAAACTATCTGAGGTGGCCTAGGGAGATTAGAGTATCGGTCGA,1.93
16,ATATGAAAGAGCCATGGACTGCTGACCTTTGCCTAGGGAGATTAGAGTATCGGTCGA,7.13
17,ATTGTGATTCCTGTGATACCTTCTTTGCCTGCCTAGGGAGATTAGAGTATCGGTCGA,0.781
18,TCTTGACCAGGCAAGCTTGACCTTTGATCCGCCTAGGGAGATTAGAGTATCGGTCGA,10
19,CCTGTCCAAAGGTCATCTGTCACTCTAGATGCCTAGGGAGATTAGAGTATCGGTCGA,6.02
20,GGTCAAAGGTCAGTTTCTTTAAGACAAGTGGCCTAGGGAGATTAGAGTATCGGTCGA,5.86
21,GGATGCCCTTTGACCTCTGCTTCCTGCTACGCCTAGGGAGATTAGAGTATCGGTCGA,6.5
